Experiment [1] addresses Glucocorticoid receptor (Homo sapiens) (UniProt P04150). Briefly: qHTS assay for small molecule agonists of glucocorticoid receptor signaling (AID 588532; active means well fitted curve in the direction sought with a large enough effect in the signal ratio, with a control signal flat; the % refers to the signal ratio;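 further: 100% = dexamethasone at 0.1 µM and 0% = DMSO only wells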). The note with it: HeLa MMTV-bla, beta-lactamase ratio, agonist, 18 h; stronger effect = higher value; percent of dexamethasone control, DMSO zero. The method in brief:
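Quantitative HTS using CellSensor MMTV-bla HeLa cells in charcoal/dextran-treated serum; compounds tested up to 92 uM. After 18 h at 37 C, CCF4 dye reported reporter induction.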
For orientation: qHTS replaces the single test concentration by a dilution series.

Experiment [2] shares this target. Description: qHTS assay for small molecule antagonists of glucocorticoid receptor signaling (AID 588533; active means well fitted inhibition curve with a large enough effect in the signal ratio, with a control signal flat, not every such curve was filed as active; the % refers to the signal ratio;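 further: cells stimulated with 2 nM dexamethasone as agonist; on the % scale 0 is the no-effect control and ±100 the full control effect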). The note with it: HeLa MMTV-bla, GRE beta-lactamase ratio, antagonist mode, 18 h; series mostly up to 76.8 µM. In short, it runs like this: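 Antagonist-mode qHTS: compound titrations added to GRE-bla HeLa cells, then dexamethasone 2 nM final; 18 h, 37 C. CCF4 FRET fluorescence normalized to dexamethasone and DMSO; IC50 from Hill fit.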

The nature of experiment [3]: qHTS assay for small molecule antagonists of peroxisome proliferator-activated receptor delta signaling (AID 588535; active means well fitted inhibition curve with a large enough effect in the signal ratio, with a control signal flat, not every such curve was filed as active; the % refers to the signal ratio;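 on max response: cells co-treated with a PPAR-delta agonist as stimulator during compound exposure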). The note with it: HEK293T PPARd-UAS-bla, beta-lactamase FRET ratio, 18 h; 460 nm channel. In short, it runs like this:
(§1)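 HEK293T PPAR-delta-UAS-bla cells, 4000/well, 2% charcoal/dextran FBS; 5 h 37 C; cpd titration; 18 h 37 C; CCF4 2 h RT; FI 460/530 nm; Hill fit → IC50, efficacy.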

The target in experiment [4] is Peroxisome proliferator-activated receptor delta (Homo sapiens) (UniProt Q03181). The experiment is described as above. The note with it: HEK293T PPARd-UAS-bla, beta-lactamase FRET ratio, 18 h; series mostly up to 76.7 µM. The method in brief:
as §1

Experiment [5] deals with Peroxisome proliferator-activated receptor gamma (Homo sapiens) (UniProt P37231). Briefly: qHTS assay for small molecule agonists of peroxisome proliferator-activated receptor gamma signaling (AID 588536; active means well fitted curve in the direction sought with a large enough effect in the signal ratio, with a control signal flat, not every such curve was filed as active; the % refers to the signal ratio;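 further: 0% = DMSO basal wells and 100% = rosiglitazone at 2 µM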). The note with it: HEK293 PPARg-UAS-bla, beta-lactamase ratio, 16 h, percent of rosiglitazone response, DMSO as zero; series mostly up to 76.7 µM. In short, it runs like this: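 GeneBLAzer PPAR-gamma-UAS-bla HEK293 cells in 1% charcoal/dextran-treated FBS medium were treated 16 h at 37 C with compounds. Beta-lactamase activity was read by CCF4 ratio (460/530 nm). Response was normalized to 2 uM rosiglitazone (100%) and DMSO, then Hill-fitted for EC50 and efficacy.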

For experiment [6], the target named is Vitamin D3 receptor (Homo sapiens) (UniProt P11473). Description: qHTS assay for small molecule antagonists of vitamin D receptor signaling (AID 588541).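 Further: receptor activated by calcitriol during compound treatment; on the % scale 0 is the no-effect control and ±100 the full control effect.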 The note with it: HEK293T VDR-UAS-bla, beta-lactamase ratio, antagonist mode; series mostly up to 76.7 µM. The method in brief: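 Antagonist-mode beta-lactamase reporter assay: HEK293T VDR-UAS-bla cells were exposed to titrated compound alongside 1-alpha,25-dihydroxyvitamin D3 at 3 nM final for 16 h. Values were normalized to the 50 nM agonist control and DMSO basal, with IC50 and efficacy from Hill equation fits.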

Experiment [7] has the same target. Description: qHTS assay for small molecule agonists of vitamin D receptor signaling (AID 588543).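 Further: 0% = DMSO basal and 100% = reference agonist control.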 The note with it: HEK293T VDR-UAS-bla, beta-lactamase ratio, 16 h; series mostly up to 76.8 µM. The method in brief: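 Measured: β-lactamase reporter activity (CCF4, 405 nm excitation, 460/530 nm emission) in HEK293T VDR-UAS-bla cells after 16 h compound exposure at 37 °C. Normalization against 50 nM 1α,25-dihydroxyvitamin D3 and DMSO; Hill-fit EC50.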

Experiment [8] in a line: qHTS assay for small molecule agonists of retinoid X receptor alpha signaling (AID 588544).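 On activation: 0% = DMSO basal wells and 100% = reference agonist.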 The note with it: HEK293T RXRa-UAS-bla, beta-lactamase reporter, 18 h; 530 nm emission.
Experiment [9] concerns the target Retinoic acid receptor RXR-alpha (Homo sapiens) (UniProt P19793). Described as above. The note with it: HEK293T RXRa-UAS-bla, beta-lactamase reporter, 18 h; series mostly up to 76.7 µM.
Experiment [10] addresses Thyroid hormone receptor beta (Homo sapiens) (UniProt P10828). Description: qHTS assay for small molecule agonists of thyroid hormone receptor beta signaling (AID 588545).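 Further: 0% = DMSO only and 100% = 10 nM T3.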 The note with it: TR-UAS-bla GripTite HEK 293, beta-lactamase ratio, agonist mode, 18 h, percent of T3 response, DMSO as zero; series mostly up to 76.7 µM. In short, it runs like this: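 Efficacy and EC50 values derive from Hill fits of qHTS titration data, normalized to 10 nM T3 and DMSO-only wells. HEK 293 reporter cells were stimulated for 18 hrs at 37 C, with beta-lactamase activity measured by CCF4 fluorescence.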

A short description of experiment [11]: qHTS assay for small molecule antagonists of retinoid X receptor alpha signaling (AID 588546; active means well fitted inhibition curve with a large enough effect in the signal ratio, with a control signal flat, not every such curve was filed as active; the % refers to the signal ratio;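 further: cells stimulated with 9-cis-retinoic acid as agonist; on the % scale 0 is the no-effect control and ±100 the full control effect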). The note with it: HEK293T RXRa-UAS-bla, beta-lactamase ratio, antagonist mode; measured here: W530 green channel, cytotoxicity proxy. In short, it runs like this:
(§2)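 Beta-lactamase reporter inhibition, read as CCF4 fluorescence ratio (ex 405, em 460/530 nm) after 2 h at RT. HEK293T UAS-bla cells, 2500/well, were stimulated with 9-cis-RA at 500 or 100 nM final alongside test compound for 18 h at 37 C.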

Experiment [12] deals with Retinoic acid receptor RXR-alpha (Homo sapiens) (UniProt P19793). The experiment is described as above. The note with it: HEK293T RXRa-UAS-bla, beta-lactamase ratio, antagonist mode. In short, it runs like this: as §2
In experiment [13] the target is Thyroid hormone receptor beta (Homo sapiens) (UniProt P10828). Briefly: qHTS assay for small molecule antagonists of thyroid hormone receptor beta signaling (AID 588547; active means well fitted inhibition curve with a large enough effect in the signal ratio, with a control signal flat, not every such curve was filed as active; the % refers to the signal ratio;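 further: cells stimulated with 0.4 nM T3 agonist during compound exposure; on the % scale 0 is the no-effect control and ±100 the full control effect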). The note with it: TR-UAS-bla HEK293, beta-lactamase ratio, antagonist mode, 18 h. The method in brief:
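Inhibition of T3-driven (0.4nM final) beta-lactamase reporter activity was measured over 0.59 nM to 92 uM compound after 18 h at 37 C. The cells were GripTite HEK293 TR-UAS-bla in charcoal/dextran-stripped serum, with CCF4 ratio read-out and IC50 from Hill fits.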

Experiment [14] deals with Voltage-gated inwardly rectifying potassium channel KCNH2 (Homo sapiens) (UniProt Q12809). Briefly: qHTS Assay for Small Molecule Inhibitors of the Human hERG Channel Activity (AID 588834; active means well fitted inhibition curve with a large enough effect;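 further: top concentration of the series differs between compounds; on the % scale 0 is the no-effect control and ±100 the full control effect; lower thallium flux fluorescence means stronger hERG block; nearly all actives have a fitted effect of over 50% in size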). The note with it: U2OS BacMam hERG, FluxOR thallium flux fluorescence; series mostly up to 92.2 µM. In short, it runs like this: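 Blockade is seen as reduced FluxOR thallium-flux fluorescence in U2OS cells expressing hERG from a BacMam construct, in Opti-MEM with 2% FCS. Concentration-response data fitted to the Hill equation for AC50.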

Experiment [15] in a line: qHTS assay for small molecule agonists of the antioxidant response element (ARE) signaling pathway (AID 651741; active means well fitted activation curve with a large enough effect in the signal ratio; the % refers to the signal ratio; further: % of control where 0% means no effect). The note with it: HepG2 ARE-bla reporter, beta-lactamase FRET ratio, 16 h; series mostly up to 96 µM. In short, it runs like this:
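Quantitative HTS in HepG2 cells stably expressing an ARE-beta-lactamase reporter; 16 h compound exposure at 37 C, followed by 2 h room-temperature incubation with LiveBLAzer B/G FRET substrate and fluorescence measurement.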

The nature of experiment [16]: qHTS assay for small molecule activators of the p53 signaling pathway (AID 651743; active means well fitted activation curve with a large enough effect in the signal ratio, not every such curve was filed as active; the % refers to the signal ratio; further: % of control where 0% means no effect). The note with it: HCT-116 p53RE-bla, beta-lactamase FRET ratio, 16 h; stronger effect = higher value. The method in brief:
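Read-out is fluorescence intensity from the LiveBLAzer B/G FRET substrate, added for 2 hours at room temperature after HCT-116 p53RE-bla cells had been incubated with compounds for 16 hours at 37 C.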

The nature of experiment [17]: qHTS assay for small molecule activators of the nuclear factor-kappa B (NF-kB) signaling pathway (AID 651749; active means well fitted activation curve with a large enough effect in the signal ratio; the % refers to the signal ratio; further: % of control where 0% means no effect). The note with it: NF-kB-bla ME-180 cells, beta-lactamase FRET ratio, 16 h; stronger effect = higher value. The method in brief:
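Readout: beta-lactamase reporter driven by an NF-kB response element, detected fluorescently as loss of FRET. Cells were the ME-180 line, treated 16 hr at 37C with pin-transferred compound.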

The target in experiment [18] is Peroxisome proliferator-activated receptor gamma (Homo sapiens) (UniProt P37231). Briefly: qHTS assay for small molecule antagonists of peroxisome proliferator-activated receptor gamma signaling (AID 588537; active means well fitted inhibition curve with a large enough effect in the signal ratio, with a control signal flat, not every such curve was filed as active; the % refers to the signal ratio;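 further: reporter cells co-stimulated with 50 nM rosiglitazone agonist during compound treatment; % of control where 0% means no effect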). The note with it: HEK293 PPARg-UAS-bla, beta-lactamase ratio, antagonist mode; series mostly up to 76.8 µM. In short, it runs like this: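 Antagonist mode, beta-lactamase reporter in HEK293; charcoal/dextran FBS 1%; 3000 cells/well, 37 C 6-6.5 h; cpd titration + rosiglitazone 50 nM final, 16 h 37 C; CCF4, 2 h RT; 460/530 nm; Hill fit → IC50, efficacy.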

Seven molecules from PubChem BioAssay (NCATS) can be followed below.

Values joined by “and” are separate entries in the source; they are usually repeats but may differ in a detail not shown here. Equal values may be shown once. Inconclusive results are not listed. Active and inactive are the calls of the source. Unless noted, the call rests on the fitted dose curve.

Peroxisome proliferator-activated receptor delta (Homo sapiens), sequence (Q03181 whole entry, looked up): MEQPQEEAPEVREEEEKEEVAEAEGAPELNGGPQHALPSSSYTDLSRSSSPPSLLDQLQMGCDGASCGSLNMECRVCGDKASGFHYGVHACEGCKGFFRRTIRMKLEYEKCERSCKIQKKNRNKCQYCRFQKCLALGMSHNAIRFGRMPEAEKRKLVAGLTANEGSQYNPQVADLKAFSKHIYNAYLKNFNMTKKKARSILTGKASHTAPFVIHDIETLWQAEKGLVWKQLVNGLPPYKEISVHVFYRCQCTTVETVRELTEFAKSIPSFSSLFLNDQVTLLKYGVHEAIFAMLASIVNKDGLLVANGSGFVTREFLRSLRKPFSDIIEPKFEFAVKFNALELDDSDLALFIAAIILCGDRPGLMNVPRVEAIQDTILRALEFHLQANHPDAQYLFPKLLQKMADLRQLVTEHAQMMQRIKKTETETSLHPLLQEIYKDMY
Voltage-gated inwardly rectifying potassium channel KCNH2 (Homo sapiens), sequence (Q12809 whole entry, looked up): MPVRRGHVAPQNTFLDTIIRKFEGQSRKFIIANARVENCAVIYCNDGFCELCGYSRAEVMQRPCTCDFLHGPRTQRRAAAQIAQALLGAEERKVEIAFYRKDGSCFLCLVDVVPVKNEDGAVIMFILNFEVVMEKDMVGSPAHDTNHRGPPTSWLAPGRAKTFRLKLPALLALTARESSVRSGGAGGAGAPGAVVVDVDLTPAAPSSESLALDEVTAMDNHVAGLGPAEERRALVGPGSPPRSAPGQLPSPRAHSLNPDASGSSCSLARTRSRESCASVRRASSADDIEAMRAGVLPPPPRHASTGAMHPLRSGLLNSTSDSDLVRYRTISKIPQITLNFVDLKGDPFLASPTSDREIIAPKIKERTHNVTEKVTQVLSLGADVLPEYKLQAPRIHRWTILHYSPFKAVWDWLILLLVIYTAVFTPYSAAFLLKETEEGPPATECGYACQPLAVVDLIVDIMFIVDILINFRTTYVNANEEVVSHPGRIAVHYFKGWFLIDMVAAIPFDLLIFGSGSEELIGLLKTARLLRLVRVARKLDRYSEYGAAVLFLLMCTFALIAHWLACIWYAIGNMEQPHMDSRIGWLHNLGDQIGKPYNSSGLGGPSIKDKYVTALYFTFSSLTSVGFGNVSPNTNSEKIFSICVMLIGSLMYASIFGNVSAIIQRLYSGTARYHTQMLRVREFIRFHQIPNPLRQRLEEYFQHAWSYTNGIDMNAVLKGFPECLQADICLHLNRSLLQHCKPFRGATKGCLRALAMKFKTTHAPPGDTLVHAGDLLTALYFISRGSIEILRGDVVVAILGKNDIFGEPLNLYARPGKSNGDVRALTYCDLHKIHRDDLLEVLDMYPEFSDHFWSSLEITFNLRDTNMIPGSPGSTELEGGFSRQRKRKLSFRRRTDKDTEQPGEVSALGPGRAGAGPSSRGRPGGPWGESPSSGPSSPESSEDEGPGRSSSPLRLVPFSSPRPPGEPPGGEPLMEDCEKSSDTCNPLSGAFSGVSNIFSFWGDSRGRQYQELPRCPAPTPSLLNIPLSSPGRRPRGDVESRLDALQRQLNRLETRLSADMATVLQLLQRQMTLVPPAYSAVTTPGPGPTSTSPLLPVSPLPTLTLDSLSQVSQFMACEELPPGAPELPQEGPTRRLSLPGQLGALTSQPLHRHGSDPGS
Retinoic acid receptor RXR-alpha (Homo sapiens), sequence (P19793 whole entry, looked up): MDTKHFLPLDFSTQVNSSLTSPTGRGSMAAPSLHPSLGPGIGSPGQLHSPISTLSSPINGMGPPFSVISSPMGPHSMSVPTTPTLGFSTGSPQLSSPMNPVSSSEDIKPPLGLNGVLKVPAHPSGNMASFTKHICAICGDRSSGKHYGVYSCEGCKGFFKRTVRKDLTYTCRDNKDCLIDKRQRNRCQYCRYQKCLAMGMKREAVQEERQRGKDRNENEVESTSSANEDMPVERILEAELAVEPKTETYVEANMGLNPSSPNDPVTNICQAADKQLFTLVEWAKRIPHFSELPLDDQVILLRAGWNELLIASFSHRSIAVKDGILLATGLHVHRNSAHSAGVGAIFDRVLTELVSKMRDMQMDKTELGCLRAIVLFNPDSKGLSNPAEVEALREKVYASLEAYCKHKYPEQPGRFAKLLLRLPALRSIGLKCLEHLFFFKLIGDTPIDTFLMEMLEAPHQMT
Vitamin D3 receptor (Homo sapiens), sequence (P11473 whole entry, looked up): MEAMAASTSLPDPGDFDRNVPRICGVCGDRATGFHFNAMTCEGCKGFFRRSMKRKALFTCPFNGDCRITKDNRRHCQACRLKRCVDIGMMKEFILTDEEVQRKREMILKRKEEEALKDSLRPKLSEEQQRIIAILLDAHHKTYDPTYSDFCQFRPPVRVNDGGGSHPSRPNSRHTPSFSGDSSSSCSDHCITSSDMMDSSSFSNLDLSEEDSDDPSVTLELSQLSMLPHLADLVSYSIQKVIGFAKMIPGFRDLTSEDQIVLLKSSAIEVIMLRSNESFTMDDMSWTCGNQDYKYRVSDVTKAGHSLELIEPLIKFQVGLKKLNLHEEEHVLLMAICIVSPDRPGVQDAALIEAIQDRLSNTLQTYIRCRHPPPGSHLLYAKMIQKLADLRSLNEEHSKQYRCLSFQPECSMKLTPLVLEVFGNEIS
Thyroid hormone receptor beta (Homo sapiens), sequence (P10828 whole entry, looked up): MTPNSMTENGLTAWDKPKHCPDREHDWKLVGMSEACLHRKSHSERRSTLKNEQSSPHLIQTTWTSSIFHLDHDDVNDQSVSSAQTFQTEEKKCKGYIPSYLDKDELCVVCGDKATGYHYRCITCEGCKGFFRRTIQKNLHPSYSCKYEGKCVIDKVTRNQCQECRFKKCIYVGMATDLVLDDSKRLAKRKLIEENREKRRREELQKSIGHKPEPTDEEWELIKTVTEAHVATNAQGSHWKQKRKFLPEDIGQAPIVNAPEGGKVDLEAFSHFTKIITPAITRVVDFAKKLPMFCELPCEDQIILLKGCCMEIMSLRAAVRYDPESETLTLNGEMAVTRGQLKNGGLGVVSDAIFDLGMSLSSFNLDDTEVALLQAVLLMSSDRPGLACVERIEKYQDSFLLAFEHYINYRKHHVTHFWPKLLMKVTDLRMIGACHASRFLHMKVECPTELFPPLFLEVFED
Peroxisome proliferator-activated receptor gamma (Homo sapiens), sequence (P37231 whole entry, looked up): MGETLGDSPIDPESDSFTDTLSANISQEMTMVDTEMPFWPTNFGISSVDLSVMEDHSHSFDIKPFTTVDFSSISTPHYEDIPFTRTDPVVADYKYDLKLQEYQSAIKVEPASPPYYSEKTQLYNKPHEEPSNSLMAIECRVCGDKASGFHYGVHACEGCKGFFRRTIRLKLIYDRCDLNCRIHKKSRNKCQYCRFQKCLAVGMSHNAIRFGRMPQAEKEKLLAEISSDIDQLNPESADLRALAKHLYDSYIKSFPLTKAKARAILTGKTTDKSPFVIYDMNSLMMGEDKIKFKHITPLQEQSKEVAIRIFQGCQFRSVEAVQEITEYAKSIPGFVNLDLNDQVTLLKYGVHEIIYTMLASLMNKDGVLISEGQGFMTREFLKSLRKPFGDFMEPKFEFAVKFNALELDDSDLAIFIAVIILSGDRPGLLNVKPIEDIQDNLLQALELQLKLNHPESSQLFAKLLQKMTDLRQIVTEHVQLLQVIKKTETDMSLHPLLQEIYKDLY
Glucocorticoid receptor (Homo sapiens), sequence (P04150 whole entry, looked up): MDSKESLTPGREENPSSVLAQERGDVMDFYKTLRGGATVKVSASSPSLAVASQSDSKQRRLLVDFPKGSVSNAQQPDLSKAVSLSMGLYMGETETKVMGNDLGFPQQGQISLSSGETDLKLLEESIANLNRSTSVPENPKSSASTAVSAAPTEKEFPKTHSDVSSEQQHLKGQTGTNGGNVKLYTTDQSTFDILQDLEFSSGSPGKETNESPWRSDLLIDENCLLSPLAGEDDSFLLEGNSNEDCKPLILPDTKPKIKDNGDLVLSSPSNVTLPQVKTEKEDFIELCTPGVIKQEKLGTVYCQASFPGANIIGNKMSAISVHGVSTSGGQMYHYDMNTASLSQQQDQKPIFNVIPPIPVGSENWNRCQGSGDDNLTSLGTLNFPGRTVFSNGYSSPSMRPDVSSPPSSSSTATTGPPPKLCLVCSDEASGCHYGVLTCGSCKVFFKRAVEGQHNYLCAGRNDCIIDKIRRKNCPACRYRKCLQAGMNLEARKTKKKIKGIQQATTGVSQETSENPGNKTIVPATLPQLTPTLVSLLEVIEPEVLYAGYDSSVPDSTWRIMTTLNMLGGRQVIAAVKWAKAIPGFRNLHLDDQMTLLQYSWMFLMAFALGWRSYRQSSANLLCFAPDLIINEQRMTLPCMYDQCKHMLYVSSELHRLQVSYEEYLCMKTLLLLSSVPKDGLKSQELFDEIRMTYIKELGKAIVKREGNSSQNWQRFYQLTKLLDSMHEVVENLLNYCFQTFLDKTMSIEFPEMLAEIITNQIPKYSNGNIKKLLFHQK

For the molecule `CC(=O)Nc1ccc(C)cc1`, the figures for the activation in [1], in experiment [16] and in experiment [17] were 8.72% (inactive), -3.2% (inactive) and 1.33% (inactive), respectively. The outcome in [2], in experiment [5], in experiment [6], in [7], in [9] and in experiment [10] was inactive. The max response is -10.7% in experiment [3], -6.19% in experiment [8], -3.72% in [11] and 5.73% (inactive) in [12]. The Potency result in experiment [4], in experiment [14] and in [15] was “inactive” each time. Besides, the activity change % (negative = inhibition) in experiment [13] is 8.42% (inactive).

For `CC(O)COC(C)(C)C` (configuration not stated), the figures for the activation in experiment [1], in [16] and in [17] were -7.34% (inactive), -6.33% (inactive) and -0.964% (inactive), respectively. Moreover, the result in experiment [2], in [5], in [6], in experiment [7], in [9] and in [10] was inactive. For the same molecule, the max response in experiment [3] is -1.74%; in experiment [8], -7.25%; in experiment [11], 0.664%; in experiment [12], -2.68% (inactive). Besides, the Potency result in experiment [4], in experiment [14] and in [15] was “inactive” throughout. Moreover, in [13], the activity change % (negative = inhibition) was -13.8% (inactive).

Take `O=C1OC(=O)c2cc([N+](=O)[O-])ccc21`: the activation is 5.66% (inactive) in experiment [1], 1.53% (inactive) in experiment [16] and -0.857% (inactive) in [17]. The outcome in experiment [2], in [5], in experiment [18], in [6], in experiment [7] and in experiment [9] was inactive. Besides, the outcome in [10] was inactive. The max response is 9.55% in [3], 18.2% in [8] and 10.4% in experiment [11]. The Potency entry in experiment [4] and in experiment [15] was “inactive” each time. Further, the activity change % (negative = inhibition) in [13] was 7.82% (inactive).

Regarding `O=C(O)c1ccc(C(=O)O)cc1`, the activation in experiment [1] is 6.51% (inactive) and -2.73% (inactive); in experiment [16] it was -0.449% (inactive) and 6.06% (inactive); in experiment [17], 0.423% (inactive) and -1.36% (inactive). Moreover, the result in [2], in experiment [5], in [18], in [6], in experiment [7] and in experiment [9] was inactive. For the same molecule, the outcome in [10] was inactive. The max response in [3] was 14.5% and 21.9%; in experiment [8] it was -16.5% and -21.7%; in [11], -3.66% and -13.6%; in [12], 1.97% (inactive) and -1.47% (inactive). Moreover, the Potency result in experiment [4], in [14] and in [15] was “inactive” throughout. Moreover, the activity change % (negative = inhibition) in [13] was -2.68% (inactive) and 4.87% (inactive).

Take `CC(C)=C1CCC(C)CC1=O` (configuration not stated): the activation was -0.919% (inactive) in experiment [1], -1.57% (inactive) in [16] and -0.315% (inactive) in [17]. The outcome in [2], in experiment [5], in experiment [18], in [7] and in experiment [9] was inactive. Also, the max response in experiment [3] was -8.22%; in [8], -4.57%; in experiment [11], 3.58%. Besides, the Potency result in experiment [4], in [14] and in experiment [15] was “inactive” in each case.

Consider `C=Cc1ccccc1C=C`, for which the activation in [1] was 2.03% (inactive); in experiment [16], -1.45% (inactive). Also, the outcome in [2], in [5], in experiment [18], in experiment [6], in [7] and in [9] was inactive. For the same molecule, the result in experiment [10] was inactive. Also, the max response in experiment [3] was -7.99%; in experiment [8], -7.36%; in experiment [11], -3.83%; in [12], -4.16% (inactive). The Potency result in experiment [4] was “inactive”.

For `O=C(O)c1cccc(Cl)c1Cl`, the activation in [1] is 6.71% (inactive); in [16] it was -0.257% (inactive); in experiment [17], 0.0203% (inactive). The result in experiment [2], in [5], in [18], in [6], in experiment [7] and in experiment [9] was inactive. Further, the max response is 5.12% in experiment [3], -8.8% in experiment [8], -3.86% in experiment [11] and -4.53% (inactive) in experiment [12]. Further, the Potency entry in experiment [4], in experiment [14] and in experiment [15] was “inactive” each time.
